Only some compounds are listed: those with a hit (about 4.7% of all), similar ones and a draw of the others.
D1 antagonist = blocks dopamine activation of the human D1 receptor; HEK293 TREx D1 cells, calcium flux, dopamine EC80; active compounds read low; activity change, negative = inhibition, % at 10 µM; actives 3.2% (n = 360,000); in the data active means activity change below about -30%; further: on the % scale 0 is the no-effect control and ±100 the full control effect
Target sequence (P21728 whole entry, looked up): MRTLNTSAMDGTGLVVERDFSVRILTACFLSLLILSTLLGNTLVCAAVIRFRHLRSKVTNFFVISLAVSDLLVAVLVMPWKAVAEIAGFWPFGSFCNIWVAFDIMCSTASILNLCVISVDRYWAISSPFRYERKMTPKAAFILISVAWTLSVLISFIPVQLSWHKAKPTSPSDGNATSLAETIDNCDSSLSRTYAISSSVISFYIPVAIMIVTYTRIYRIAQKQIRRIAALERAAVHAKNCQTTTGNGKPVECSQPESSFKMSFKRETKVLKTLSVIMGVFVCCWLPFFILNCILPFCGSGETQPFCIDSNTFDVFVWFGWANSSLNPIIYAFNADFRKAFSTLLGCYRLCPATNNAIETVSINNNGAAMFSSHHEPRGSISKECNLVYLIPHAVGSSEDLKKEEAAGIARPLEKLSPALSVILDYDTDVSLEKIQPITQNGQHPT
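Using tetracycline-induced force-coupled D1 Hek293 cells and a calcium dye, signals were followed for 180 s after compound, then for 180 s after EC80 dopamine, to detect inhibitors.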
TRHR PAM = allosteric enhancers of human TRH receptor. actives 0.66% (n = 360,000). enhancement, % at 2 µM. TRHR cells, fluo-8 calcium fluorescence, EC20 TRH enhancement. P34981; in the data active means enhancement above about 30%; further: 0% is about no effect
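TRHR-expressing cells loaded with fluo-8 calcium dye were read kinetically (ex 480/em 530) during compound addition, then stimulated with an EC20 of TRH (10 nM final). Enhancement of the Gq-mediated intracellular calcium response was scored.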
D1 PAM = enhances dopamine response at the human D1 receptor. P21728. HEK293 TREx D1 cells, calcium flux, dopamine EC20 potentiation. potentiation, % at 10 µM. actives 0.036% (n = 360,000); in the data active means potentiation above about 30%; further: 0% is about no effect
TRHR ag = TRH receptor (human) agonism | P34981 | TRHR cells, calcium flux fluo-8, FDSS agonist mode | activation, % at 2 µM | actives 0.18% (n = 360,000) | AID 493084; further: 0% is about no effect
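Agonist-mode FDSS calcium read (Ex 480/Em 530, 1 s cycles) in 1536-well TRHR cells with fluo-8 dye, after 10-cycle baseline and 23 nL compound addition; TRH at EC20 (10 nM final) added afterwards for the enhancer phase.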
D1 ag = human D1 receptor agonism; HEK293 T-REx D1 cells, calcium flux, agonist mode; activation, % at 2 µM; AID 504660; actives 1% (n = 360,000); P21728; further: 0% is about no effect
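Agonism was scored from calcium flux recorded over 180 s (1 read/s) after pintool compound addition, following a 10-cycle baseline. Cells were inducible force-coupled HEK293 TREx D1, plated overnight at 30 C and loaded with no-wash calcium dye.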
* marks the source's active call; other numbers are inactive results; / = not tested or not shown; ! = not confirmed by another sample. Unless noted, no stated cut-off is given here; in the data, active means activation above about 30%; inactive means the rest.

SMILES	D1 antagonist	TRHR PAM	D1 PAM	TRHR ag	D1 ag
S=C(NCCC(c1ccccc1)c1ccccc1)Nc1cccc(Cl)c1	-49*	-2	-4	0	3
COc1ccc(F)cc1S(=O)(=O)Nc1cc2c3c(c1)CC(=O)N3CCC2	-17	7	-6	0	2
COc1ccc(N2CCN(S(=O)(=O)CCNC(=O)c3ccco3)CC2)cc1	9	-3	1	0	2
CCCN1CCCc2ccccc21	-31*	-2	7	0	0
Cc1ccccc1OCC(=O)Nc1ccc(N2CCN(C)CC2)c(Cl)c1	-71*	3	/	2	35*
Cc1cc(C)nc(N/N=C/C2=C(N3CCOCC3)C(=C/c3ccccc3)/CC2)n1	-45*	-2	-12	-1	0
CC1CCN(c2nc(-c3ccccc3O)nc3ccccc23)CC1	11	1	-8	0	3
CCCCOc1ccc(N=Cc2ccc[nH]2)cc1	3	24	0	0	1
C=CCC(CC=C)(CNC(=O)C(=O)Nc1cccc(C(F)(F)F)c1)c1ccccc1	-1	3	2	12	30*
Cc1cc(=O)n2nc(N3CCCC(C(=O)NCc4ccccc4C)C3)sc2n1 (stereo not given)	-12	-1	-3	0	1
Cc1ccc(CNC(=O)c2nc(SCc3ccc(F)cc3)ncc2Cl)cc1	4	42*	2	4	21
CCOC(=O)c1c(C)n(-c2ccc(C)cc2)c2ccc(OCC(O)CNCC3CCCO3)cc12 (stereo not given)	35	1	0	0	60*
COC(=O)c1ccc(NC(=O)CN(c2cccc(C(F)(F)F)c2)S(C)(=O)=O)cc1	10	2	-5	5	2
CCCCC1CCC(C(=O)N2CC(=O)Nc3ccc(C)cc3C2c2ccc(F)cc2)CC1 (stereo not given)	-53*	-6	0	0	5
CS(=O)(=O)N(CC(=O)NCC1CCCO1)c1cc(Cl)cc(Cl)c1 (stereo not given)	-50*	-1	-3	0	2
COc1cc(/C=C/C(=O)c2ccc([N+](=O)[O-])o2)ccc1O	1	0	3	0	0
COc1cc(OC)c(C2CC(=O)N3CN(C)CSC3=C2C#N)cc1OC (stereo not given)	-38*	1	-7	0	2
COc1ccc(-c2nn(-c3ccccc3)cc2C(=O)NC(=S)Nc2cc(Cl)ccc2Cl)cc1	4	4	2	-2	0
Cc1cc(NC(=O)CCNS(=O)(=O)c2cccc3nsnc23)ccc1Br	-17	6	1	-1	12
CC1CCN(S(=O)(=O)c2ccc(C(=O)N3CCCC(C(F)(F)F)C3)cc2)CC1 (stereo not given)	-33*	4	-1	0	8
COc1ccccc1-c1nnc(SCC(=O)Nc2ccc(N3CCOCC3)cc2)n1C	-36*	2	5	-1	0
Cc1nc(-c2ccc(Cl)cc2)sc1CCNC(=O)C(=O)Nc1ccccc1C#N	-10	1	-2	0	8
Cc1ccc(Cn2c(=N)n(CC(O)COc3ccccc3)c3ccccc32)cc1 (stereo not given)	-17	6	-8	1	42*
O=C(NCC1CCOCC1)c1ccc2nc(Cc3cccc(Cl)c3)oc2c1	-53*	-19	-23	1	-1
CC(=O)OCc1cnc(C)c2oc(=O)c(C(=O)Nc3cccc(F)c3)cc12	-46*	9	1	-1	0
SMILES	D1 antagonist	TRHR PAM	D1 PAM	TRHR ag	D1 ag
O=C(N/N=C/c1ccc([N+](=O)[O-])cc1)c1cc2ccccc2o1	-16	-2	-5	0	1
O=C(Nc1ccc2c(c1)OCCO2)N1CCN(c2ccccc2)CC1	-46*	2	-9	0	6
NC(=O)c1c(NC(=O)CN2CCCC2)sc2c1CCCC2	-18	2	1	0	-3
COc1ccc(N2C(=O)c3ccccc3NC2c2ccc(OC)c(Cn3cc([N+](=O)[O-])cn3)c2)cc1 (stereo not given)	-38*	-1	-9	-1	0
COc1cc(C)c(S(=O)(=O)n2ccc(C)n2)cc1C	-32*	-14	-2	-1	0
O=C(CN1C(=O)C2CCCCN2c2ccc(C(=O)N3CCCC3)cc21)NCc1cccc(Cl)c1 (stereo not given)	6	7	-2	-1	3
Cc1c(NC(=O)CSc2nnnn2-c2ccc(F)cc2)c(=O)n(-c2ccccc2)n1C	-27	-2	-2	0	2
Cc1oc(-c2cccc(Cl)c2)nc1CN1CCC(C(=O)NCc2ccc(F)cc2)CC1	-17	3	-3	0	54*
Cc1ccc2c(c1)Cc1c(nc(-c3ccc(F)cc3)nc1SCC(=O)N1CCCCC1)O2	0	33*	-2	1	0
COc1cccc(OCc2nnc(-c3cccs3)o2)c1	-32*	11	2	0	2
CCOC(=O)C1=C(C)Nc2ccccc2N/C1=N\S(=O)(=O)c1ccccc1	-20	-6	-6	0	2
Cc1ccc(CNC(=O)CCCN2C(=O)COc3ccc(C)cc32)cc1	9	-2	-1	-1	-2
N=c1c2c(n(Cc3ccc(Cl)cc3)c3c1CCC3)CCC2	0	12	-6	1	1
CCNC(=O)NC(=O)CSc1ccc(S(=O)(=O)N(C)C2CCCCC2)cn1	-10	-11	13	-1	1
CCOC(=O)c1ccc(NS(=O)(=O)c2ccc3c(c2)CCN3C(=O)CC)cc1	-11	0	-3	-1	7
CCCNC(=O)NC(=O)CSc1cccc(C(F)(F)F)c1	-30	-5	-6	-1	0
COc1cccc(C2=NN(S(C)(=O)=O)C(c3cn(-c4ccccc4)nc3-c3cccs3)C2)c1 (stereo not given)	-39*	21	-2	2	1
CCc1cccc(NC(=O)C(CC(C)C)NS(=O)(=O)c2ccc3c(c2)oc(=O)n3C)c1 (stereo not given)	-1	4	0	0	2
COc1ccc(CCNc2ncnc3onc(C)c23)c(OC)c1	-45*	-1	-7	-1	24
CNC(=S)N/N=C(\C)c1ccc(-n2ccnc2)cc1	-9	8	-4	-1	0
Cc1cccc(N2CCN(C(=O)CCCn3c(=O)[nH]c4ccsc4c3=O)CC2C)c1 (stereo not given)	3	4	-3	-1	1
COc1cc(NC(=O)COc2c(C)cc(C)cc2[N+](=O)[O-])c(OC)cc1Cl	0	-14	-6	-1	2
CCCNC(=O)C(Cc1cccc(OC)c1)NC(=O)c1ccc(C(C)(C)C)cc1 (stereo not given)	/	8	-1	-1	2
Nc1cccc(N2C(=O)c3cccc4c(N)ccc(c34)C2=O)c1	-9	13	-4	127*	156*
Cc1ccc2c(=O)cc(C(=O)Nc3cccc(C(F)(F)F)c3)oc2c1C	-3	1	2	1	1
N#C/C(=C\c1ccc(-c2ccc(F)cc2)o1)C(=O)Nc1nc(-c2cccs2)cs1	13	15	-3	1	14
